Measured values: PubChem BioAssay (NCATS)
Records with an inconclusive call do not appear. Calls of active or inactive are those of the source. Calls follow the shape of the dose curve; as a rule, active = well fitted inhibition curve with a large enough effect; inconclusive = small, poorly fitted or top-dose-only effect; inactive = flat fitted curve, though single readings scatter.

Target: Phospholipid hydroperoxide glutathione peroxidase GPX4 (Homo sapiens) (UniProt P36969)
Assay: Primary qHTS Assay for Inhibitors of Recombinant Selenoprotein Glutathione Peroxidase 4 (GPX4) (AID 1845192); also: nearly all actives have a fitted effect of over 65% in size; as to activity change, negative = inhibition: % is scaled to controls: 0 for no effect and ±100 for the full control effect
Conditions: recombinant GPX4, GR-coupled NADPH fluorescence, 15 min; series mostly up to 50 µM; activity change, negative = inhibition: at the top concentration
In short: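 NADPH consumption, followed by fluorescence at 340/450 nm between 0 and 15 min, reports GPX4 activity via coupled glutathione reductase (100 nM). Enzyme 200 nM was pre-exposed to compound 30 min; 0.5 mM cumene hydroperoxide and 1 mM GSH served as substrates.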

Phospholipid hydroperoxide glutathione peroxidase GPX4 (Homo sapiens), sequence (P36969 whole entry, looked up): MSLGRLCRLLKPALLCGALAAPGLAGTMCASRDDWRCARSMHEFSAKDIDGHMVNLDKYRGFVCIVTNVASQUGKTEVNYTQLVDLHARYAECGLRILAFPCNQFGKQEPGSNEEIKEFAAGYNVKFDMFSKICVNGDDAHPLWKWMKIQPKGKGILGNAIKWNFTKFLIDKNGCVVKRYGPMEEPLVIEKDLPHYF

SMILES | activity change, negative = inhibition | Potency
CCC(=O)c1cc(-c2ccc(Cl)cc2)n(-c2ccc(S(N)(=O)=O)cc2)c1C | -10% (inactive) | –
Cc1nnsc1C(=O)Nc1ccc(-n2nc(C(F)(F)F)cc2C(F)(F)F)cc1 | -14.3% (inactive) | –
Cc1cc(C)c(NC(=O)N(Cc2ccc3c(c2)Cc2ccccc2-3)C2CCCCCC2)c(C)c1 | -6.43% (inactive) | –
Cc1nc(C)c2c(n1)N(Cc1ccc(-c3ccccc3-c3nn[nH]n3)cc1)C(=O)CC2 | 5.7% (inactive) | –
N#C[C@@H]1C[C@@H]2C[C@@H]2N1C(=O)[C@@H](N)C12CC3CC(CC(O)(C3)C1)C2 | -1.8% (inactive) | –
CCCCOc1ccc(-c2cncc(C(=O)NCc3cccnc3N3CCOCC3)c2)cc1Cl | -9.49% (inactive) | –
C=CC(=O)N1CCN(C(=O)c2cc(-c3cc(Cl)ccc3Cl)c(Cl)cc2OC)CC1 | -0.299% (inactive) | –
CC[C@H]1OC(=O)[C@H](C)[C@@H](O[C@H]2C[C@@](C)(OC)[C@@H](O)[C@H](C)O2)[C@H](C)[C@@H](O[C@@H]2O[C@H](C)C[C@H](N(C)C)[C@H]2O)[C@](C)(O)C[C@@H](C)/C(=N/OCOCCOC)[C@H](C)[C@@H](O)[C@]1(C)O | -10.9% (inactive) | –
C[C@@H](O[C@H]1OCCN(Cc2n[nH]nc2CN(C)C)[C@H]1c1ccc(F)cc1)c1cc(C(F)(F)F)cc(C(F)(F)F)c1 | -5.13% (inactive) | –
Cc1cc(CN)cc(C)c1NC(=O)c1ccc(-c2cc(Cl)ccc2Cl)o1 | -10.2% (inactive) | –
CCCCc1nc(C)c(CC(=S)N(C)C)c(=O)n1Cc1ccc(-c2ccccc2-c2nn[nH]n2)cc1 | -27.2% (inactive) | –
Cc1cc(C)c(-c2csc(NC(=O)c3ccccc3)n2)c(C)c1 | -7.22% (inactive) | –
COc1cc(N2CCN(C(C)=O)CC2)ccc1Nc1ncc(Cl)c(Nc2ccc(N3CCN(C(C)=O)CC3)cc2OC)n1 | -14.2% (inactive) | –
CN(CC(=O)N(Cc1ccc(C2CCCCC2)cc1)c1ccc(C(=O)O)cc1)S(=O)(=O)c1c(F)c(F)c(F)c(F)c1F | -23.3% (inactive) | –
CO[C@@H]1[C@@H](O[C@H]2O[C@@H](C)[C@H](O[C@@H]3C[C@](C)(O)[C@H](O)[C@@H](C)O3)[C@@H](N(C)C)[C@@H]2O)[C@@H](CC=O)C[C@@H](C)[C@@H](O[C@H]2CC[C@H](N(C)C)[C@H](C)O2)/C=C/C=C/C[C@@H](C)OC(=O)C[C@H]1O | -10.2% (inactive) | –
CC1OC2O[C@H]3[C@@H](OCC(O)[C@H]3O)OC(=O)C34CCC(C)(C)CC3C3=CCC5C6(C)CC(O)C(OC7OC(CO)C(O)C(O)C7O[C@@H]7OC[C@H](OC(=O)CC(C)(O)CC(=O)OC1C(OC1OCC(O)C(O)C1O)C2O)[C@@H](O)[C@H]7O)C(C)(CO)C6CCC5(C)C3(C)CC4 (some centres undefined) | -12.8% [at 27.8 µM] (inactive) | –
COCCNCc1ccc(-c2cc3nccc(Oc4ccc(NC(=S)NC(=O)Cc5ccc(F)cc5)cc4F)c3s2)nc1 | -24.1% (inactive) | –
Cc1cc(CS(=O)(=O)c2ccccc2)cc(OCc2ccc(CN3CCC[C@@H]3CO)cc2)c1 | – | inactive

Target: Luciferin 4-monooxygenase (Photinus pyralis) (UniProt P08659)
Assay: Primary firefly luciferase (FLuc) qHTS assay for identification of artifact compounds. (AID 1845220); also: nearly all actives have a fitted effect of over 60% in size;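 as to activity change, negative = inhibition: plate controls were DMSO vehicle for no effect and no enzyme for full effect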
Conditions: purified firefly luciferase, luminescence, 5 min; series mostly up to 54.1 µM; activity change, negative = inhibition: at the top concentration
In short: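 Compounds sat 15 min at room temperature with 10 uM luciferin and 10 uM ATP (pH 7.6 Tris acetate). Firefly luciferase (10 nM final) was then added, and luminescence was read 5 min later. Data normalized to no-enzyme and DMSO controls were Hill-fitted.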

SMILES | activity change, negative = inhibition | outcome
CN[C@@H]1[C@@H](O)[C@@H](O[C@@H]2[C@@H](O)[C@H](O[C@H]3O[C@@H]([C@@H](C)NC)CC[C@H]3N)[C@@H](N)C[C@H]2N)OC[C@]1(C)O | -5.14% (inactive) | –
C[N+]1(C)[C@@H]2CC[C@H]1CC(OC(=O)C(O)c1ccccc1)C2 (some centres undefined) | – | inactive
O=C(c1ccc(F)c(F)c1Nc1ccc(I)cc1F)N1CC(O)([C@@H]2CCCCN2)C1 | – | inactive
CCNC(=O)[C@@H]1CCCN1C(=O)[C@H](CCCN=C(N)N)NC(=O)[C@H](CC(C)C)NC(=O)[C@@H](CC(C)C)NC(=O)[C@H](Cc1ccc(O)cc1)NC(=O)[C@H](CO)NC(=O)[C@H](Cc1c[nH]c2ccccc12)NC(=O)[C@H](Cc1cnc[nH]1)NC(=O)[C@@H]1CCC(=O)N1 | -6.54% [at 25.7 µM] (inactive) | –
CC(CCC1(O)OC2CC3C4CC=C5CC(O[C@@H]6O[C@H](CO)[C@@H](O[C@@H]7O[C@H](CO)[C@@H](O)[C@H](O)[C@H]7O)[C@H](O)[C@H]6O[C@@H]6O[C@@H](C)[C@H](O)[C@@H](O)[C@H]6O)CCC5(C)C4CCC3(C)C2C1C)CO[C@@H]1O[C@H](CO)[C@@H](O)[C@H](O)[C@H]1O (some centres undefined) | 1.02% [at 11.6 µM] (inactive) | –
CN([C@H]1c2cc(OCCCC(F)(F)F)ccc2OC(C)(C)[C@@H]1O)S(C)(=O)=O | – | inactive
CC1(CO)CCCC2(C)C1C(OC(=O)c1ccccc1)C=C1C(=O)OCC12O (centres undefined) | – | inactive
Cn1c(NC[C@@H](N)Cc2ccccc2)nc(-c2ccncc2)c(-c2ccc3ccccc3c2)c1=O | 3.37% (inactive) | –
CCCCC(=O)N(Cc1ccc(-c2ccccc2-c2nn[nH]n2)cc1)C(C(=O)O)C(C)C (centres undefined) | 1.52% (inactive) | –
Nc1nc(NCC2CCC(CNS(=O)(=O)c3cccc4ccccc34)CC2)nc2ccccc12 (centres undefined) | 1.57% (inactive) | –
COc1ccc(NS(=O)(=O)c2sc3ccc(Cl)cc3c2C)cc1N1CCNCC1 | – | inactive
CCCCc1nc(Cl)c(CO)n1Cc1ccc(-c2ccccc2-c2nnn[nH]2)cc1 | – | inactive
CCC(=O)c1cc(-c2ccc(Cl)cc2)n(-c2ccc(S(N)(=O)=O)cc2)c1C | -6.03% (inactive) | –
Cc1nnsc1C(=O)Nc1ccc(-n2nc(C(F)(F)F)cc2C(F)(F)F)cc1 | – | inactive
Cc1cc(C)c(NC(=O)N(Cc2ccc3c(c2)Cc2ccccc2-3)C2CCCCCC2)c(C)c1 | – | inactive
Fc1ccccc1CNCc1ccc(-c2ccnc3[nH]ccc23)cc1 | 0.355% (inactive) | –
CN(Cc1ccc(C(=O)O)cc1)c1ccc(OCc2c(-c3c(Cl)cccc3Cl)noc2C2CC2)nc1C(F)(F)F | -1.03% (inactive) | –
Cc1nc(C)c2c(n1)N(Cc1ccc(-c3ccccc3-c3nn[nH]n3)cc1)C(=O)CC2 | – | inactive

SMILES | activity change, negative = inhibition | outcome
N#C[C@@H]1C[C@@H]2C[C@@H]2N1C(=O)[C@@H](N)C12CC3CC(CC(O)(C3)C1)C2 | – | inactive
CCCCOc1ccc(-c2cncc(C(=O)NCc3cccnc3N3CCOCC3)c2)cc1Cl | -16.7% (inactive) | –
C=CC(=O)N1CCN(C(=O)c2cc(-c3cc(Cl)ccc3Cl)c(Cl)cc2OC)CC1 | 4.86% (inactive) | –
CC[C@H]1OC(=O)[C@H](C)[C@@H](O[C@H]2C[C@@](C)(OC)[C@@H](O)[C@H](C)O2)[C@H](C)[C@@H](O[C@@H]2O[C@H](C)C[C@H](N(C)C)[C@H]2O)[C@](C)(O)C[C@@H](C)/C(=N/OCOCCOC)[C@H](C)[C@@H](O)[C@]1(C)O | 4% (inactive) | –
C[C@@H](O[C@H]1OCCN(Cc2n[nH]nc2CN(C)C)[C@H]1c1ccc(F)cc1)c1cc(C(F)(F)F)cc(C(F)(F)F)c1 | – | inactive
Cc1cc(CN)cc(C)c1NC(=O)c1ccc(-c2cc(Cl)ccc2Cl)o1 | – | inactive
CCCCc1nc(C)c(CC(=S)N(C)C)c(=O)n1Cc1ccc(-c2ccccc2-c2nn[nH]n2)cc1 | – | inactive
CC(=O)N1CCN([C@H]2CCN(C(=O)N(C)[C@H](C)c3cc(C(F)(F)F)cc(C(F)(F)F)c3)[C@@H](c3ccc(F)cc3C)C2)CC1 | – | inactive
CC1(C)SC2C(NC(=O)[C@H](C(=O)O)c3ccsc3)C(=O)N2C1C(=O)O (some centres undefined) | 2.15% (inactive) | –
Cc1cc(C)c(-c2csc(NC(=O)c3ccccc3)n2)c(C)c1 | -8.4% (inactive) | –
COc1c(N2CC3CCCNC3C2)c(F)cc2c(=O)c(C(=O)O)cn(C3CC3)c12 (centres undefined) | 0.249% (inactive) | –
COc1cc(N2CCN(C(C)=O)CC2)ccc1Nc1ncc(Cl)c(Nc2ccc(N3CCN(C(C)=O)CC3)cc2OC)n1 | – | inactive
CN(CC(=O)N(Cc1ccc(C2CCCCC2)cc1)c1ccc(C(=O)O)cc1)S(=O)(=O)c1c(F)c(F)c(F)c(F)c1F | – | inactive
CO[C@@H]1[C@@H](O[C@H]2O[C@@H](C)[C@H](O[C@@H]3C[C@](C)(O)[C@H](O)[C@@H](C)O3)[C@@H](N(C)C)[C@@H]2O)[C@@H](CC=O)C[C@@H](C)[C@@H](O[C@H]2CC[C@H](N(C)C)[C@H](C)O2)/C=C/C=C/C[C@@H](C)OC(=O)C[C@H]1O | -0.952% (inactive) | –
CC1OC2O[C@H]3[C@@H](OCC(O)[C@H]3O)OC(=O)C34CCC(C)(C)CC3C3=CCC5C6(C)CC(O)C(OC7OC(CO)C(O)C(O)C7O[C@@H]7OC[C@H](OC(=O)CC(C)(O)CC(=O)OC1C(OC1OCC(O)C(O)C1O)C2O)[C@@H](O)[C@H]7O)C(C)(CO)C6CCC5(C)C3(C)CC4 (some centres undefined) | -4.81% [at 25.7 µM] (inactive) | –
COCCNCc1ccc(-c2cc3nccc(Oc4ccc(NC(=S)NC(=O)Cc5ccc(F)cc5)cc4F)c3s2)nc1 | – | inactive
Cc1cc(CS(=O)(=O)c2ccccc2)cc(OCc2ccc(CN3CCC[C@@H]3CO)cc2)c1 | -19.6% (inactive) | –
Cc1ccn(-c2cc(Cl)ccc2[C@@H](Oc2cc(-c3ccc(C[C@H](N)C(=O)O)cc3)nc(N)n2)C(F)(F)F)n1 | – | inactive
